Experimental data as given in PubChem BioAssay (NCATS).
Results filed as inconclusive are left out. Where a call stands in place of a potency, no number is given. The source made the active and inactive calls. Unless noted, calls follow the shape of the dose curve; as a rule, active = well fitted curve in the direction sought with a large enough effect; inconclusive = small, poorly fitted or top-dose-only effect, or another doubt; inactive = no such curve, though single readings can be large; an effect the other way counts as inactive or inconclusive.

Experiments:
[1] = target: Ubiquitin carboxyl-terminal hydrolase 1 (Homo sapiens) (UniProt O94782); assay: Inhibitors of USP1/UAF1: Pilot qHTS (AID 504865);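 also: rhodamine fluorescence freed from ubiquitin-rhodamine substrate followed over time; top concentration of the series differs between compounds; nearly all actives have a fitted effect of over 35% in size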
How it was run: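 Deubiquitinase activity followed as kinetic rhodamine fluorescence release from 150 nM Ub-Rho. 1 nM USP1/UAF1 with compound, after 15 min room-temperature preincubation, in HEPES pH 7.8 buffer containing TCEP, EDTA, BSA and Tween-20.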

[2] = target: Androgen receptor (Homo sapiens) (UniProt P10275); assay: qHTS assay for small molecule agonists of androgen receptor signaling (AID 588515; active = well fitted curve in the direction sought with a large enough effect in the signal ratio, with a control signal flat; the % refers to the signal ratio); conditions: AR-UAS-bla HEK293, beta-lactamase ratio, agonist 16 h; stronger effect = higher value
How it was run: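 EC50 and efficacy came from Hill fits of titrations (up to 92 uM) normalized to 30 nM R1881 as 100% and DMSO as 0%. Compound exposure was 16 h at 37 C on AR-UAS-bla HEK293 cells, with a 405/460/530 nm CCF4 fluorescence read.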

[3] = target: Androgen receptor (Homo sapiens) (UniProt P10275); assay: qHTS assay for small molecule antagonists of androgen receptor signaling (AID 588516; active = well fitted curve in the direction sought with a large enough effect in the signal ratio, with a control signal flat, not every such curve was filed as active; the % refers to the signal ratio)
How it was run: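 Antagonist mode: inhibition of R1881-stimulated (10 nM final) bla reporter in GeneBLAzer AR HEK 293 cells, 16 h at 37C, compounds titrated. IC50 and efficacy from Hill-equation fits of 405/460–530 nm FRET ratios.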

[4] = target: Bile acid receptor (Homo sapiens) (UniProt Q96RI1); assay: qHTS assay for small molecule antagonists of farnesoid X receptor signaling (AID 588526; calls by dose curve)
How it was run: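 Antagonist mode: titrated compounds tested against chenodeoxycholic acid stimulation (normalized to 50 uM CDCA and DMSO) in GeneBLAzer HEK293T cells for 16 h. Beta-lactamase read by CCF4 fluorescence; IC50 from Hill fits.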

[5] = qHTS assay for small molecule antagonists of peroxisome proliferator-activated receptor delta signaling (AID 588535; active = well fitted inhibition curve with a large enough effect in the signal ratio, with a control signal flat, not every such curve was filed as active; the % refers to the signal ratio;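 as to max response: cells co-treated with a PPAR-delta agonist as stimulator during compound exposure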); conditions: HEK293T PPARd-UAS-bla, beta-lactamase FRET ratio, 18 h; 460 nm channel
How it was run: (§1)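 Cells were seeded at 4000 per well in assay medium containing 2% charcoal/dextran FBS and held 5 hrs at 37 C. Compounds were then added for 18 hrs. CCF4 substrate was applied for 2 hrs at room temperature before fluorescence reading.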

[6] = target: Peroxisome proliferator-activated receptor delta (Homo sapiens) (UniProt Q03181); assay: as above
How it was run: as §1

[7] = target: Peroxisome proliferator-activated receptor gamma (Homo sapiens) (UniProt P37231); assay: qHTS assay for small molecule agonists of peroxisome proliferator-activated receptor gamma signaling (AID 588536; active = well fitted curve in the direction sought with a large enough effect in the signal ratio, with a control signal flat, not every such curve was filed as active; the % refers to the signal ratio)
How it was run: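 GeneBLAzer PPAR-gamma-UAS-bla HEK293 cells in 1% charcoal/dextran-treated FBS medium were treated 16 h at 37 C with compounds. Beta-lactamase activity was read by CCF4 ratio (460/530 nm). Response was normalized to 2 uM rosiglitazone (100%) and DMSO, then Hill-fitted for EC50 and efficacy.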

[8] = target: Vitamin D3 receptor (Homo sapiens) (UniProt P11473); assay: qHTS assay for small molecule antagonists of vitamin D receptor signaling (AID 588541; calls by dose curve;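 also: receptor activated by calcitriol during compound treatment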)
How it was run: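 VDR-UAS-bla HEK293T cells in 2% charcoal-stripped FBS were stimulated with 1-alpha,25-dihydroxyvitamin D3 (3 nM final) plus compound for 16 h at 37 C. The beta-lactamase CCF4 readout was normalized to 50 nM agonist and DMSO, and Hill fits gave IC50.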

[9] = target: Vitamin D3 receptor (Homo sapiens) (UniProt P11473); assay: qHTS assay for small molecule agonists of vitamin D receptor signaling (AID 588543; calls by dose curve)
How it was run: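 Agonist-mode beta-lactamase reporter: HEK293T VDR-UAS-bla cells in charcoal-stripped 2% FBS, compound series 16 h 37 C, CCF4 2 h RT. EC50 from Hill fit, scaled against DMSO and 50 nM calcitriol control.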

[10] = qHTS assay for small molecule agonists of retinoid X receptor alpha signaling (AID 588544); conditions: HEK293T RXRa-UAS-bla, beta-lactamase reporter, 18 h; 530 nm emission
[11] = target: Thyroid hormone receptor beta (Homo sapiens) (UniProt P10828); assay: qHTS assay for small molecule agonists of thyroid hormone receptor beta signaling (AID 588545; calls by dose curve)
How it was run: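 Efficacy and EC50 values derive from Hill fits of qHTS titration data, normalized to 10 nM T3 and DMSO-only wells. HEK 293 reporter cells were stimulated for 18 hrs at 37 C, with beta-lactamase activity measured by CCF4 fluorescence.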

[12] = qHTS assay for small molecule antagonists of retinoid X receptor alpha signaling (AID 588546; active = well fitted inhibition curve with a large enough effect in the signal ratio, with a control signal flat, not every such curve was filed as active; the % refers to the signal ratio;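 also: cells stimulated with 9-cis-retinoic acid as agonist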); conditions: HEK293T RXRa-UAS-bla, beta-lactamase ratio, antagonist mode; measured here: W530 green channel, cytotoxicity proxy
How it was run: (§2)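 Beta-lactamase reporter inhibition, read as CCF4 fluorescence ratio (ex 405, em 460/530 nm) after 2 h at RT. HEK293T UAS-bla cells, 2500/well, were stimulated with 9-cis-RA at 500 or 100 nM final alongside test compound for 18 h at 37 C.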

[13] = target: Retinoic acid receptor RXR-alpha (Homo sapiens) (UniProt P19793); assay: as above; conditions: HEK293T RXRa-UAS-bla, beta-lactamase ratio, antagonist mode
How it was run: as §2

[14] = target: Thyroid hormone receptor beta (Homo sapiens) (UniProt P10828); assay: qHTS assay for small molecule antagonists of thyroid hormone receptor beta signaling (AID 588547; active = well fitted inhibition curve with a large enough effect in the signal ratio, with a control signal flat, not every such curve was filed as active; the % refers to the signal ratio;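 also: cells stimulated with 0.4 nM T3 agonist during compound exposure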); conditions: TR-UAS-bla HEK293, beta-lactamase ratio, antagonist mode, 18 h
How it was run: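 TR-UAS-bla GripTite HEK293 cells in 2% charcoal/dextran FBS medium; compounds 0.59 nM to 92 uM with T3 at 0.4nM final, 18 h at 37 C. Beta-lactamase read by CCF4 fluorescence (460/530 nm); Hill fits gave IC50 and efficacy.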

[15] = target: Luciferin 4-monooxygenase (Photinus pyralis) (UniProt P08659); assay: Biochemical firefly luciferase enzyme assay for NPC (AID 624030);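 also: purified P. pyralis luciferase at 10 nM with luciferin and ATP substrate; nearly all actives have a fitted effect of over 70% in size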
How it was run: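 Purified P. pyralis luciferase at 10 nM in 50 mM Tris Acetate (final), luminescence read within 5 minutes of enzyme addition to compounds. Activity normalised to PTC124 versus DMSO; concentration-response curves classed by r2, magnitude and activity.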

[16] = S16 Schwann cell viability assay (CellTiter-Glo assay) (AID 624031);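 also: native untransfected S16 rat Schwann cells; cellular ATP luminescence as a viability measure; nearly all actives have a fitted effect of over 70% in size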
How it was run: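 Cells were seeded at 500-750 per well in phenol red-free DMEM with 10% FBS and left overnight. Compounds or DMSO were pinned in, incubation ran 24 h at 37 °C/5% CO2, then CellTiter-Glo reagent was added and luminescence measured.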

[17] = S16 Schwann cell PMP22 intronic element firefly luciferase assay (AID 624032); also: nearly all actives have a fitted effect of over 30% in size
How it was run: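 Rat S16 Schwann cells stably carrying firefly luciferase driven by a PMP22 intronic element, in 10% FBS, treated 24 h at 37 C. ONE-Glo luminescence normalized to PTC124 control and DMSO (0%); curves classed by r2, magnitude and activity.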

[18] = S16 Schwann cell PMP22 intronic element beta-lactamase assay (AID 624044; calls by dose curve; also: nearly all actives have a fitted effect of over 15% in size); conditions: S16 rat Schwann cells, PMP22 element beta-lactamase FRET, 24 h; ratio activity, negative = inhibition: at 38.3 µM (top of the series)
How it was run: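 Rat S16 Schwann cells with beta-Lac driven by a PMP22 intronic element, compound-treated 24 h at 37 °C. LiveBLAzer FRET B/G read: 460 nm normalized to potassium clavulanate vs DMSO; 535 nm FRET as viability; concentration-effect curves classified.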

[19] = qHTS assay for small molecule agonists of the antioxidant response element (ARE) signaling pathway (AID 651741; active = well fitted activation curve with a large enough effect in the signal ratio; the % refers to the signal ratio)
How it was run: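 HepG2 ARE-bla cells plated at 2,000 cells/well and incubated 5 h at 37 C/5% CO2 received 23 nL compound in DMSO. After 16 h at 37 C, LiveBLAzer B/G FRET substrate was applied for 2 h at room temperature and fluorescence read.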

[20] = qHTS assay for small molecule activators of the nuclear factor-kappa B (NF-kB) signaling pathway (AID 651749; active = well fitted activation curve with a large enough effect in the signal ratio; the % refers to the signal ratio); conditions: NF-kB-bla ME-180 cells, beta-lactamase FRET ratio, 16 h; stronger effect = higher value
How it was run: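 Incubation lasted 16 hr at 37C in 5% CO2 after 23 nL compound addition to ME-180 NF-kB-bla cells. Activation appears as beta-lactamase-mediated FRET loss.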

[21] = qHTS assay for environmental chemicals that activate the Aryl hydrocarbon Receptor (AhR) signaling pathway (AID 651777); conditions: 1A2-DRE human hepatoma cells, luciferase, 24 h; activation: stronger effect = higher value; also: nearly all actives have a fitted effect of over 15% in size
How it was run: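 AhR activation is scored as a rise in luciferase from a stable DRE–CYP1A2 promoter construct in human hepatoma cells. Treatment lasts 24 hr at 37 C; detection uses One-Glo after 30 min at room temperature.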

[22] = target: Peroxisome proliferator-activated receptor alpha (Homo sapiens) (UniProt Q07869); assay: qHTS assay for small molecule agonists of the peroxisome proliferator-activated receptor alpha (PPARalpha) signaling pathway (AID 651778); conditions: PathHunter PPARalpha complementation, chemiluminescence, 6 h; max response: stronger effect = higher value
How it was run: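 Enzyme-fragment complementation assay in which ligand-bound PPARalpha translocates and forms an active enzyme that generates chemiluminescence. Cells were plated overnight, exposed to compound for 6 hr at 37 C, and then given detection reagent for 60 min at room temperature.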

Androgen receptor (Homo sapiens), sequence (P10275 whole entry, looked up): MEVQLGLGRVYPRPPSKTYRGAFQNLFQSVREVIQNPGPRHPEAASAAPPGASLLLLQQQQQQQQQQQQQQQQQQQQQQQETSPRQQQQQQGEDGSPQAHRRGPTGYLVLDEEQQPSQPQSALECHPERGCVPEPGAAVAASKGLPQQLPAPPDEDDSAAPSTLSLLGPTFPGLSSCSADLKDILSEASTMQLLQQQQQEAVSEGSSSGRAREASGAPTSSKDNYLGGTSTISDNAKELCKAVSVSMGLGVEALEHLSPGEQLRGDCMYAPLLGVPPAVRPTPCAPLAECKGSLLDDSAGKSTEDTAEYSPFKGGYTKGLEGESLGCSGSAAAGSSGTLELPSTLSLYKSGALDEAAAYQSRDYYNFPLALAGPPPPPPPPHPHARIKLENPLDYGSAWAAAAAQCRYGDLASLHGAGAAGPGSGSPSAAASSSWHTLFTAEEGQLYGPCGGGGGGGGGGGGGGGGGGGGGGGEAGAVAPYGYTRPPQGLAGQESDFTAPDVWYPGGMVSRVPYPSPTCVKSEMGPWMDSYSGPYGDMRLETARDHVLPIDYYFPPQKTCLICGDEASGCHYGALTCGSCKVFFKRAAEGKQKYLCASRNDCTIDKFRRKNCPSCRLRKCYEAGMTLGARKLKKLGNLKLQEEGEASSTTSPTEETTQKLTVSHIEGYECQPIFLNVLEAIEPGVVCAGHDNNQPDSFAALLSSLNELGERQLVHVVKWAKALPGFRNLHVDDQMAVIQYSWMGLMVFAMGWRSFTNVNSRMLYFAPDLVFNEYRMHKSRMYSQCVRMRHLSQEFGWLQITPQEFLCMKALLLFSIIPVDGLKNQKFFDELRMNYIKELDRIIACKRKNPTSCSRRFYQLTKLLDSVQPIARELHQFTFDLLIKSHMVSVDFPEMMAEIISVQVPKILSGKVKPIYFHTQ
Thyroid hormone receptor beta (Homo sapiens), sequence (P10828 whole entry, looked up): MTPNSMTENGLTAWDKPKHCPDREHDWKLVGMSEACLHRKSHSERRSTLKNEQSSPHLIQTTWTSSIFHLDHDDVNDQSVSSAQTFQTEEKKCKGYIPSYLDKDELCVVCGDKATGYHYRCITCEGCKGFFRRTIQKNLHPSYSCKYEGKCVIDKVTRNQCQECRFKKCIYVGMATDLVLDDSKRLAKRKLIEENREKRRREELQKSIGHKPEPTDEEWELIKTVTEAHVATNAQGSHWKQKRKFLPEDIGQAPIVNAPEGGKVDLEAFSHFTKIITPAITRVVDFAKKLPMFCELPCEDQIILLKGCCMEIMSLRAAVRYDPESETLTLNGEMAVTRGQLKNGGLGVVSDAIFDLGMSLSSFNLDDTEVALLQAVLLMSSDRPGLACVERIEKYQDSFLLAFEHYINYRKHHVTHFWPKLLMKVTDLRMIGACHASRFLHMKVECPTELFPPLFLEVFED
Vitamin D3 receptor (Homo sapiens), sequence (P11473 whole entry, looked up): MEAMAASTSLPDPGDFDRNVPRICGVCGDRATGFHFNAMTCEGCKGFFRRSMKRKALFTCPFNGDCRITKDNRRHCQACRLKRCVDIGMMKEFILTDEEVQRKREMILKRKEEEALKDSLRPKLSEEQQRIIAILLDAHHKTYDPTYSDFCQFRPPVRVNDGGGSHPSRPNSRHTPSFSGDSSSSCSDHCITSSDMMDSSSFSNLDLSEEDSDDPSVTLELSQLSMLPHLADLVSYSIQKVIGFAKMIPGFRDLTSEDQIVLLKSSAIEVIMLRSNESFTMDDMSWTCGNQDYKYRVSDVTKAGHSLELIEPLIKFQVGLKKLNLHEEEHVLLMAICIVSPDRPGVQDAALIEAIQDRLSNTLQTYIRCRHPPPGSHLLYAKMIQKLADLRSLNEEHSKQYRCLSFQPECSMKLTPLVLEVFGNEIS
Peroxisome proliferator-activated receptor delta (Homo sapiens), sequence (Q03181 whole entry, looked up): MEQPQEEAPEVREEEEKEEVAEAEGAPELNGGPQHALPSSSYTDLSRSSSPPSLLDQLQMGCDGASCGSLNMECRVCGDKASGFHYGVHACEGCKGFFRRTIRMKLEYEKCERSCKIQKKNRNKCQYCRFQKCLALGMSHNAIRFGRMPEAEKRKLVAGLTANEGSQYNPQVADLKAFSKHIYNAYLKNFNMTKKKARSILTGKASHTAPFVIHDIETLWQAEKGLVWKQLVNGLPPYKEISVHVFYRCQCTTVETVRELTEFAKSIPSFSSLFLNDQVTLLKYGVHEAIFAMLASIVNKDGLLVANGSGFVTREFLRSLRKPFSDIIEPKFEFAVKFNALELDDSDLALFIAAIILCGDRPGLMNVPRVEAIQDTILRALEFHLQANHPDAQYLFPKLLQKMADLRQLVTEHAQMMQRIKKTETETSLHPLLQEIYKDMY
Peroxisome proliferator-activated receptor alpha (Homo sapiens), sequence (Q07869 whole entry, looked up, the tested form may be a part): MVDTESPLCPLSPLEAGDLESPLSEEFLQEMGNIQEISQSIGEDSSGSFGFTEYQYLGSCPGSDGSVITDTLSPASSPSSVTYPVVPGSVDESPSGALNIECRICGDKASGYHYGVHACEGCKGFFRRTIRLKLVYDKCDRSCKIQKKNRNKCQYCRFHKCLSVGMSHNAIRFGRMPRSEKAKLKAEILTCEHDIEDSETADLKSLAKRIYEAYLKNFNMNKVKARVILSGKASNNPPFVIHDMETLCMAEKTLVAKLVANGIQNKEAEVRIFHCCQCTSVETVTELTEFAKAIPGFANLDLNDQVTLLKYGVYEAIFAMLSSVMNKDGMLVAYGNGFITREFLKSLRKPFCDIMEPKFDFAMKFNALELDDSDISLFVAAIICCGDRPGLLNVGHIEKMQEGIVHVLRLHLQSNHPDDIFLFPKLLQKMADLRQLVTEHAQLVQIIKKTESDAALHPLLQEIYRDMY
Bile acid receptor (Homo sapiens), sequence (Q96RI1 whole entry, looked up): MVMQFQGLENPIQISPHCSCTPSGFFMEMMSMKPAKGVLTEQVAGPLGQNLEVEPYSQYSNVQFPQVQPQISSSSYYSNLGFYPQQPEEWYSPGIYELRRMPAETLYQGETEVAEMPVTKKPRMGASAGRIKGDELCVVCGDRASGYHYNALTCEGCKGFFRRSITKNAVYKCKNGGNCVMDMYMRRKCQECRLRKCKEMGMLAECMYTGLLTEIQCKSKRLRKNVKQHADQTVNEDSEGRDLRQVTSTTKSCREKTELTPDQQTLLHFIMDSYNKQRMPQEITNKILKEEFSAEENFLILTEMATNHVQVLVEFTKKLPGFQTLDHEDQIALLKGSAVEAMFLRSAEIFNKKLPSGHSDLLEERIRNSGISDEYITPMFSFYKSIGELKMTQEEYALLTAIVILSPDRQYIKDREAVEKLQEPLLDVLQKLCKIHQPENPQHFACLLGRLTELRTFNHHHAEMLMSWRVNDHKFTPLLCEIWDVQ
Luciferin 4-monooxygenase (Photinus pyralis), sequence (P08659 whole entry, looked up): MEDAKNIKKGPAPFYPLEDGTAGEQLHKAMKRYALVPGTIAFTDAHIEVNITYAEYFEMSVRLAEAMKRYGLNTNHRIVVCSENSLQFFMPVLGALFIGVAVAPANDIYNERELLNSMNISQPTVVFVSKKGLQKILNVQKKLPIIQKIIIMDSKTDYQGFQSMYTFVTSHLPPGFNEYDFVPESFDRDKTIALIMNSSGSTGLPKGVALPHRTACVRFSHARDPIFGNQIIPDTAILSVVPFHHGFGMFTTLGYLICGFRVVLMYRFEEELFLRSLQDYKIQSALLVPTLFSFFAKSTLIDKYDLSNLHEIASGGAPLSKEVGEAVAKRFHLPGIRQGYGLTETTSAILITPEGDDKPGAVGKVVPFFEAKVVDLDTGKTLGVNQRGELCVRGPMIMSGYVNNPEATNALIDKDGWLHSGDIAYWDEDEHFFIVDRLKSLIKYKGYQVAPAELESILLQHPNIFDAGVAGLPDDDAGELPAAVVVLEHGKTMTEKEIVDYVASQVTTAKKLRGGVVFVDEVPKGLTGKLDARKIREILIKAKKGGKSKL
Peroxisome proliferator-activated receptor gamma (Homo sapiens), sequence (P37231 whole entry, looked up): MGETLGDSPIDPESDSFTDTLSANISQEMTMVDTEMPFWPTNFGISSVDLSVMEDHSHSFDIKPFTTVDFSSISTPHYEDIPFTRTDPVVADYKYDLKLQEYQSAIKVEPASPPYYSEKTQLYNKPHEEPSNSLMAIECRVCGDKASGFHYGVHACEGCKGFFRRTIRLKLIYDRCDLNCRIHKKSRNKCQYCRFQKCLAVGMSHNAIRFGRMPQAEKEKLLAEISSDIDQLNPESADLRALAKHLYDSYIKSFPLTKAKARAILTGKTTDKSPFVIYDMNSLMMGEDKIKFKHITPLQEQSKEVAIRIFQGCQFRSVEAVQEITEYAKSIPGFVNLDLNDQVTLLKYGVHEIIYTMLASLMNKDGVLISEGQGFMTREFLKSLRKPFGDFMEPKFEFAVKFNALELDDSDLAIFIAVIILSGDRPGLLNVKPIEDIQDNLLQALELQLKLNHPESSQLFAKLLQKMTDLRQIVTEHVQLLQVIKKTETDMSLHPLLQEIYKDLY
Retinoic acid receptor RXR-alpha (Homo sapiens), sequence (P19793 whole entry, looked up): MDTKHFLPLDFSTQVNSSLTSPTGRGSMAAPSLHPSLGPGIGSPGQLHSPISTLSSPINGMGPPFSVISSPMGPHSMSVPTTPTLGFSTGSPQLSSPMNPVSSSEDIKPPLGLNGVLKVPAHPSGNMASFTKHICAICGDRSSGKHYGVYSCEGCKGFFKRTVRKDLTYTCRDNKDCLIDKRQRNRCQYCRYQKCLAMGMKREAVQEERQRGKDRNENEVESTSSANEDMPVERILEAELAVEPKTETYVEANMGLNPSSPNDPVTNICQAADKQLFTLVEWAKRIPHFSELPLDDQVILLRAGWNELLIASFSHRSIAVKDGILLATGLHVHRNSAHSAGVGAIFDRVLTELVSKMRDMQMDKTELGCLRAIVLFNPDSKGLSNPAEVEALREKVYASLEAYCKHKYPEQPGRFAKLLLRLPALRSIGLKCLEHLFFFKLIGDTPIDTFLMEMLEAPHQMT

With `CC1CCC(C(C)C)C(O)C1` (configuration not stated) the Potency [1] was “inactive”, the activation [2] was 13.2% (inactive) and the outcome [3] was “inactive”. The Potency [4] was “inactive”, the max response [5] was 8.18% and the outcome [6] was “inactive”. The outcome [7] was “inactive”, the Potency [8] was “inactive” and the outcome [9] was “inactive”. The max response [10] was -16.3%, the outcome [11] was “inactive” and the max response [12] was -12.2%. The max response [13] was 5.79% (inactive), the activity change % (negative = inhibition) [14] was -1.02% (inactive) and the Potency [15] was “inactive”. For the same compound, the Potency [16] was “inactive”, the Potency [17] was “inactive” and the Potency [18] was “inactive”. For the same compound, the Potency [19] was “inactive”, the activation [20] was -2.43% (inactive) and the activation [21] was -1.72% (inactive). For the same compound, the max response [22] was -0.619% (inactive).
